Experimental data reported in PubChem BioAssay AID1159580 (chemical genetic matrix, 2015).
About 2,000 (36%) of roughly 5,500 compounds were called active. Not shown: some 18% with an inconclusive outcome. Rule as the data show it: active = normalized growth mostly below about 0.91 (no sharp cut-off); inconclusive = no clear call, values can overlap the other calls; inactive = mostly above about 0.92. The list shows a part of the results.

Assay: chemical genetic growth profiling, strain panel (AID 1159580);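 also: tested at 20 µM; growth read once vehicle control cultures reached saturation at 30 °C; 1 = growth at the plate median or of vehicle wells; lower values mean less growth of the strain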
Details: growth OD

Measured: normalized growth

CCOCN(C(=O)CCl)c1c(C)cccc1CC
inactive: S. cerevisiae deletion strains, locus YJR043C, strain POL32, hits give low values 0.983 | S. cerevisiae deletion strains, locus YJR075W, strain HOC1, hits give low values 0.993 | S. cerevisiae deletion strains, locus YKL009W, strain mrt4, hits give low values 0.989 | S. cerevisiae deletion strains, locus YKL068W, hits give low values 0.973 | S. cerevisiae deletion strains, locus YKL085W, strain MDH1 (second series), hits give low values 0.991 | S. cerevisiae deletion strains, locus YKL085W, strain MDH1, hits give low values 0.991 | S. cerevisiae deletion strains, locus YKL160W, strain elf1, hits give low values 0.995 | S. cerevisiae deletion strains, locus YKL190W, strain CNB1, hits give low values 0.983 | S. cerevisiae deletion strains, locus YKR001C, strain vps1, hits give low values 0.986 | S. cerevisiae deletion strains, locus YKR026C, strain gcn3, hits give low values 0.985 | S. cerevisiae deletion strains, locus YKR091W, strain srl3, hits give low values 0.988 | S. cerevisiae deletion strains, locus YLL001W, strain dnm1, hits give low values 0.989 | S. cerevisiae deletion strains, locus YLL026W, hits give low values 0.991 | S. cerevisiae deletion strains, locus YLL041C, strain sdh2, hits give low values 0.988 | S. cerevisiae deletion strains, locus YLR027C, strain aat2, hits give low values 0.976 | S. cerevisiae deletion strains, locus YLR039C, strain RIC1, hits give low values 0.994 | S. cerevisiae deletion strains, locus YLR058C, strain SHM2, hits give low values 0.986 | S. cerevisiae deletion strains, locus YLR102C, strain apc9, hits give low values 0.974 | S. cerevisiae deletion strains, locus YLR221C, strain rsa3, hits give low values 0.981 | S. cerevisiae deletion strains, locus YLR258W, strain gsy2, hits give low values 1.02 | S. cerevisiae deletion strains, locus YLR262C, strain YPT6 (second series), hits give low values 0.969 | S. cerevisiae deletion strains, locus YLR262C, strain YPT6, hits give low values 1.01 | S. cerevisiae deletion strains, locus YLR268W, strain sec22, hits give low values 0.979 | S. cerevisiae deletion strains, locus YLR320W, strain mms22, hits give low values 0.986 | S. cerevisiae deletion strains, locus YLR330W, strain CHS5, hits give low values 0.977 | S. cerevisiae deletion strains, locus YLR342W, strain FKS1 (second series), hits give low values 0.98 | S. cerevisiae deletion strains, locus YLR342W, strain FKS1, hits give low values 0.978 | S. cerevisiae deletion strains, locus YLR357W, strain rsc2, hits give low values 0.961 | S. cerevisiae deletion strains, locus YLR370C, strain arc18, hits give low values 0.995 | S. cerevisiae deletion strains, locus YLR371W, strain rom2, hits give low values 0.963 | S. cerevisiae deletion strains, locus YLR384C, strain iki3, hits give low values 0.98 | S. cerevisiae deletion strains, locus YLR418C, strain cdc73, hits give low values 1.03 | S. cerevisiae deletion strains, locus YML016C, strain PPZ1, hits give low values 0.992 | S. cerevisiae deletion strains, locus YML032C, strain rad52, hits give low values 0.969 | S. cerevisiae deletion strains, locus YML120C, strain ndi1, hits give low values 0.99 | S. cerevisiae deletion strains, locus YML124C, strain tub3, hits give low values 0.972 | S. cerevisiae deletion strains, locus YMR058W, strain fet3, hits give low values 0.988 | S. cerevisiae deletion strains, locus YMR078C, strain ctf18, hits give low values 0.959 | S. cerevisiae deletion strains, locus YMR125W, strain sto1, hits give low values 0.988 | S. cerevisiae deletion strains, locus YMR129W, hits give low values 0.982 | S. cerevisiae deletion strains, locus YMR205C, strain PFK2, hits give low values 0.996 | S. cerevisiae deletion strains, locus YMR223W, strain ubp8, hits give low values 0.984 | S. cerevisiae deletion strains, locus YMR231W, strain pep5, hits give low values 0.981 | S. cerevisiae deletion strains, locus YMR263W, strain SAP30, hits give low values 0.983 | S. cerevisiae deletion strains, locus YMR307W, strain GAS1, hits give low values 1 | S. cerevisiae deletion strains, locus YNL067W, strain RPL9B, hits give low values 0.995 | S. cerevisiae deletion strains, locus YNL071W, strain lat1, hits give low values 0.989 | S. cerevisiae deletion strains, locus YNL128W, strain TEP1, hits give low values 0.978 | S. cerevisiae deletion strains, locus YNL153C, strain GIM3, hits give low values 1 | S. cerevisiae deletion strains, locus YNL209W, strain ssb2, hits give low values 0.998 | S. cerevisiae deletion strains, locus YNL233W, strain BNI4, hits give low values 0.996 | S. cerevisiae deletion strains, locus YNL248C, strain rpa49, hits give low values 0.984 | S. cerevisiae deletion strains, locus YNL250W, strain rad50, hits give low values 0.977 | S. cerevisiae deletion strains, locus YNL271C, strain bni1, hits give low values 0.994 | S. cerevisiae deletion strains, locus YNL298W, strain CLA4, hits give low values 0.968 | S. cerevisiae deletion strains, locus YNL307C, strain MCK1, hits give low values 0.982 | S. cerevisiae deletion strains, locus YNL322C, strain KRE1 (second series), hits give low values 0.98 | S. cerevisiae deletion strains, locus YNL322C, strain KRE1, hits give low values 0.982 | S. cerevisiae deletion strains, locus YNR049C, strain mso1, hits give low values 0.986 | S. cerevisiae deletion strains, locus YNR052C, strain pop2, hits give low values 0.957 | S. cerevisiae deletion strains, locus YOL006C, strain TOP1, hits give low values 1.02 | S. cerevisiae deletion strains, locus YOL012C, strain htz1 0.911 | S. cerevisiae deletion strains, locus YOL147C, strain pex11, hits give low values 0.981 | S. cerevisiae deletion strains, locus YOR001W, strain rrp6, hits give low values 0.969 | S. cerevisiae deletion strains, locus YOR061W, strain CKA2, hits give low values 0.999 | S. cerevisiae deletion strains, locus YOR069W, strain VPS5, hits give low values 0.987 | S. cerevisiae deletion strains, locus YOR070C, strain gyp1, hits give low values 0.98 | S. cerevisiae deletion strains, locus YOR080W, strain dia2, hits give low values 0.975 | S. cerevisiae deletion strains, locus YOR083W, strain WHI5, hits give low values 1 | S. cerevisiae deletion strains, locus YOR106W, strain vam3, hits give low values 1 | S. cerevisiae deletion strains, locus YOR136W, strain idh2, hits give low values 0.98 | S. cerevisiae deletion strains, locus YOR144C, strain elg1, hits give low values 0.961 | S. cerevisiae deletion strains, locus YOR184W, strain ser1, hits give low values 0.986 | S. cerevisiae deletion strains, locus YOR265W, strain rbl2, hits give low values 1 | S. cerevisiae deletion strains, locus YOR270C, strain vph1, hits give low values 1.01 | S. cerevisiae deletion strains, locus YOR290C, strain snf2, hits give low values 1 | S. cerevisiae deletion strains, locus YOR316C, strain cot1, hits give low values 0.978 | S. cerevisiae deletion strains, locus YPL051W, strain arl3, hits give low values 0.99 | S. cerevisiae deletion strains, locus YPL055C, strain LGE1, hits give low values 1 | S. cerevisiae deletion strains, locus YPL078C, strain atp4, hits give low values 0.985 | S. cerevisiae deletion strains, locus YPL106C, strain sse1, hits give low values 1.01 | S. cerevisiae deletion strains, locus YPL240C, strain hsp82, hits give low values 0.995 | S. cerevisiae deletion strains, locus YPL241C, strain CIN2, hits give low values 0.99 | S. cerevisiae deletion strains, locus YPR119W, strain clb2, hits give low values 0.964 | S. cerevisiae deletion strains, locus YPR141C, strain kar3, hits give low values 0.987 | S. cerevisiae deletion strains, locus YPR163C, strain tif3, hits give low values 0.958 | S. cerevisiae deletion strains, locus YPR167C, strain met16, hits give low values 0.987 | S. cerevisiae deletion strains, strain wtn01, hits give low values 0.967 | S. cerevisiae strains, strain wild type, hits give low values 0.993
